Target: T1, USP38 (UniProt Q8NB14)
T1 sequence (whole entry): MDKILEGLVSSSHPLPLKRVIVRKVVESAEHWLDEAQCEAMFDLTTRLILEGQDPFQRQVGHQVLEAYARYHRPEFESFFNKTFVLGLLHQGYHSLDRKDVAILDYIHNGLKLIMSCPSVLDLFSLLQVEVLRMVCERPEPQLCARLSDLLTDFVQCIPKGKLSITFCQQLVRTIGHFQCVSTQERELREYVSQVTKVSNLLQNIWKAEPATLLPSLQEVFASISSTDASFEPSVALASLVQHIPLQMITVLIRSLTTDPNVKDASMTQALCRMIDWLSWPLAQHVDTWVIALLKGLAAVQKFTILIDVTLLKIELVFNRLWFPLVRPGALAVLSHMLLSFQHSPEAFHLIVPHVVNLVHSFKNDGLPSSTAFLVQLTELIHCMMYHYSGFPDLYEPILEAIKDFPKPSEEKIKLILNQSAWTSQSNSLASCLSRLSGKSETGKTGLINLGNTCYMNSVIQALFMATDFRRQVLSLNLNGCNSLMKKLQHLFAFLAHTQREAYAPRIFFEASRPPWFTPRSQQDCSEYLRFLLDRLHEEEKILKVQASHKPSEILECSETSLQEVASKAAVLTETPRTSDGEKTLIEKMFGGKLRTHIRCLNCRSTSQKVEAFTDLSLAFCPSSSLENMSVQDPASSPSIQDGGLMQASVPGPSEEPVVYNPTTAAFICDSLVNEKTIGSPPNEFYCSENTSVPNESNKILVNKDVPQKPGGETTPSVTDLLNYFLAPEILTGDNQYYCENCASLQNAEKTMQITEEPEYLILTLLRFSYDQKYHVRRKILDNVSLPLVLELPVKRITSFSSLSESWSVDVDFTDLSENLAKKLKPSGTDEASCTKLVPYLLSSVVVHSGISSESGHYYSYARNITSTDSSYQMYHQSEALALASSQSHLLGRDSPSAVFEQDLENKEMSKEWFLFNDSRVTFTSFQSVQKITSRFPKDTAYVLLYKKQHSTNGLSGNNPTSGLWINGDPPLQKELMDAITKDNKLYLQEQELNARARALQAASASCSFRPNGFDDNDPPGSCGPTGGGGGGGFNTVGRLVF
Test: log2 ratio of Biotin-Ahx-Ub-VS probe labelling (compound/DMSO); higher = less target engagement, active = hit call of the paper (q ≤ 0.05, log2 ratio ≤ -1)
Settings: treatment time: 3 h
Method in brief: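 Average ratios of compound to vehicle were obtained by unpaired t-test. Beforehand, 495 µg samples of HEK293T lysate in buffer with protease inhibitors were treated in triplicate with compound over a concentration series or vehicle for 3 h, then with 0.5 µM final Biotin-Ahx-Ub-VS for 1 h. Labelled deubiquitinases were NeutrAvidin-enriched, digested and quantified label-free by diaPASEF LC-MS/MS in Spectronaut, normalised to the global median. Values are log2 and cover proteins with at least two unique peptides.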

Measured: log2 ratio of Biotin-Ahx-Ub-VS probe labelling

O=C(CCl)NC1CCCc2ccccc21 (centres undefined)
inactive: compound concentration: 0.78uM -0.0722 | compound concentration: 1.56uM -0.0473 | compound concentration: 3.13uM -0.124 | compound concentration: 6.25uM -0.102 | compound concentration: 12.5uM -0.214 | compound concentration: 25uM -0.157 | compound concentration: 50uM -0.0382 | compound concentration: 100uM -0.104 | compound concentration: 200uM -0.148
